40 compounds from PubChem BioAssay can be followed below.

Unmarked numbers belong to inactive results. No rule for the calls is given here.

This assay deals with L-lactate dehydrogenase (Plasmodium falciparum (isolate CDC / Honduras)) (UniProt Q27743). The experiment in a line: PfLDH activity inhibition – cell lysate, 3D7 strain, counter-screen for P. falciparum growth inhibition project (AID 2304).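 Also: 0% = vehicle and 100% = reference inhibitor.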 The conditions noted are these: P. falciparum 3D7 crude extract, LDH APAD/NBT absorbance; at 2 µM; hits give high values. For orientation: Counterscreens check selectivity or assay interference.
Sequence of L-lactate dehydrogenase (Plasmodium falciparum (isolate CDC / Honduras)) (Q27743 whole entry, looked up): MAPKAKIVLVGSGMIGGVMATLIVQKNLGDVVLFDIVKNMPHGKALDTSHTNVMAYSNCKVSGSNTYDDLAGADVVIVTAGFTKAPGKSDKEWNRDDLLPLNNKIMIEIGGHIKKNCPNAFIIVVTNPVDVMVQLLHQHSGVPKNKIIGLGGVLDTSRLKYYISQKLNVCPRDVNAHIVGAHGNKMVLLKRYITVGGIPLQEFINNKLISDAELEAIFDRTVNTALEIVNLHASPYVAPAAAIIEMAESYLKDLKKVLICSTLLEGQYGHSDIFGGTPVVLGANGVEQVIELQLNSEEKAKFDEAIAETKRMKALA
The term inhibition denotes the drop in the measured response relative to a control, in per cent. As for `Cc1ccc2cc(NCCCCCCCCON3C(N)=NC(N)=NC34CCCCC4)ccc2n1`, the inhibition is 3%. With `O=C(C1CCN(c2nnnn2-c2ccccc2)CC1)N1CCc2ccccc2C1` the figure was -9%. With `COc1cc2nc(N3CCN(C(=O)c4ccco4)CC3)nc(NCc3ccccc3)c2cc1OC` the figure was -5%; with `C[C@@H]1CN(c2cnn(C/C=C/c3ccc(NC(=O)c4ccc(Cl)cc4)cc3)c(=O)c2Cl)C[C@H](C)N1`, -2%; with `O=C(N[C@@H](Cc1ccccc1)C(=O)NC1CCCCC1)c1ccc(O)c(-c2cccc(C(F)(F)F)c2)c1`, -2%. With `CC(=O)Nc1ccc(NC(=O)c2cc(-c3cc(Cl)ccc3O)n[nH]2)cc1` the figure was -2%; with `CN1CCCN(c2ccnc3cc4c(cc23)N(C(=O)c2ccc(C(F)(F)F)cc2)CC4)CC1`, 1%; with `N#Cc1ccc(-c2ccc(C(=O)NCCCCN3CCC(c4ccc5c(c4OCC(N)=O)CCCC5)CC3)cc2)cc1`, -3%. Take `NC(=O)c1cc2nc(Nc3ccc(F)cc3)nc(NC3CCC3)c2[nH]1`: the inhibition was 3%. With `CC(C)COc1ccc(Cl)cc1Nc1nc(-c2nc3ccccc3[nH]2)cs1` the figure was 0%; with `Cc1cc(OCC2CCCO2)c2cc(NC(=O)C(=O)Nc3ccc4nc(C)cc(OCC5CCCO5)c4c3)ccc2n1` (stereo not given), -4%.

Regarding `CC(C)Sc1nc2c(c(=O)n1Cc1ccco1)C1(CCCC1)Cc1ccccc1-2`, the inhibition is 4%. With `Nc1c(Cl)cc(C(O)CNCCCCCCCCCc2ccccn2)cc1Cl` (stereo not given) the figure was 2%; with `COc1cc(NC(=O)/C=C/c2cccc3ccoc23)ccc1OCCN(C(C)C)C(C)C`, 2%. As for `Cc1ccc(N(CCC(=N)N)Cc2ccccc2)cc1`, the figure is -3%; as for `c1ccc2[nH]c(CN(Cc3nc4ccccc4[nH]3)Cc3nc4ccccc4[nH]3)nc2c1`, -2%; as for `COc1cc2ccccc2cc1OCCCN1CCN(CC(c2ccc(F)cc2)N2CCN(C(C)C)CC2)CC1` (stereo not given), -3%. With `COc1ccc(CCNCCCCCNCCCc2ccc(Cl)cc2)cc1OC` the figure was 2%; with `Clc1cc(Cl)cc(Nc2ccnc(Nc3cc(Cl)cc(Cl)c3)n2)c1`, -1%.

`CC(C)(C)C(=O)Oc1ccc(CC2NCCc3cc(OC(=O)C(C)(C)C)c(OC(=O)C(C)(C)C)cc32)cc1OC(=O)C(C)(C)C` (stereo not given): the inhibition was 5%.

Regarding `CSc1ccc(NC(=O)Nc2cc(C)nc3ccccc23)cc1`, the inhibition was 1%. As for `Cc1cc(C2CCN(CCCCNC(=O)c3ccc(-c4ccc(C(F)(F)F)cc4)cc3)CC2)c(C)cc1OCC(N)=O`, the figure is -7%; as for `COc1ccc(NC(=O)CCNc2cc(C)nc(NCc3ccccc3C)n2)cc1`, -1%. With `O=C(NCC1CCC(C(=O)O)CC1)c1ccc(/C=C/C(=O)N2CCc3ccccc3C2c2ccc3c(c2)OCO3)cc1` (stereo not given) the figure was 2%; with `O=C(C=Cc1cn(-c2ccccc2)nc1-c1ccccc1)N1CCN(c2ccncc2)CC1`, 2%. With `O=c1ccc2ncc(Cl)c3c2n1CC3CN1CCC(NCc2cc3c(cn2)OCCO3)CC1` (stereo not given) the figure was -2%; with `CC(C)NCc1ccc(-c2ccc(CN3CCCC(c4ccccc4)C3)cc2)c(C(=O)NC2Cc3ccccc3C2)c1` (stereo not given), 3%. On to `O=C(Nc1ccc(-c2nc3ccccc3[nH]2)cc1)C1CCCN(C2CCC2)C1` (stereo not given), for which the inhibition was 4%. Turning to `CCOC(=O)C(Oc1ccc2ccccc2c1)C(=O)OCC`, the inhibition was -4%. With `CC(C)CNC(=S)N1CCCN(c2nc3ccc(Cl)cc3s2)CC1`, the inhibition was -3%. For the compound `O=C(CCc1ccccc1)NC(c1ccc(Cl)cc1)c1ccc2cccnc2c1O` (stereo not given), the inhibition is 2%. With `O=C(Nc1cccc(-c2cccc(-c3nc4ccc(C(F)(F)F)cc4[nH]3)c2)c1)c1ccoc1` the figure was -2%; with `COc1cc2nccc(Nc3cc(C)cc(O)c3)c2cc1OC`, 0%. `O=C(NC1CCN(CCC[C@]2(c3ccc(Cl)c(Cl)c3)CCCN(C(=O)c3ccccc3)C2)CC1)c1ccc(Cl)cc1`: the inhibition was -1%.

Regarding `COc1cc(C)cc(CN2CCC(Cc3ccccc3)CC2)c1O`, the inhibition was 0%. With `Cc1ccc(-n2c(Cc3cccc4ccccc34)nnc2SCCC#N)c(C)c1` the figure was -7%.

In the case of `O=C(NC1CCN(c2ccnc3cc(Cl)ccc23)C1)c1ccc(C(F)(F)F)cc1` (stereo not given), the inhibition was 4%. With `O=C(Nc1cccc(-c2cccc(-c3ccc(F)cc3)n2)c1)c1ccc([N+](=O)[O-])o1` the figure was 4%; with `Nc1ncc(-c2ccc(NC(=O)Nc3cc(C(F)(F)F)ccc3F)cc2)c(N)n1`, -5%. With `Nc1ncnc2nc(-c3ccc(F)cc3)cc(-c3ccc(NC(=O)c4ccccc4)cc3)c12` the figure was 0%.
